Test results as given in the supplement of paper PMC9254222.
Whole data set: some 1,100 compounds, median “Wnt reporter firefly/Renilla luciferase ratio relative to plate median” near 1.1, cut for the highest 2% near 1.6. This excerpt belongs to a sample that is enriched for the highest values.

Tested on: HEK293T (UBE3A T485A transfected, BAR Wnt reporter)
Assay: Wnt reporter firefly/Renilla luciferase ratio relative to plate median (fold (linear ratio)); higher = more Wnt/beta-catenin reporter activation
Conditions: 24 h
Outline: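 HEK293T cells were seeded at 4500 cells/well in white 384-well plates and grown in DMEM with 10% FBS at 37°C and 5% CO2. The cells were transfected using Fugene 6 with a BAR firefly luciferase Wnt reporter, TK-Renilla and an expression plasmid, and four hours later robots added the chemicals at 0.01–100 uM for 24 h before a Dual-Glo luciferase readout. Wnt activity was taken as the firefly/Renilla ratio and cell health as raw Renilla, each median-centred per plate. Values are averages of four biological replicates.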

| Structure (SMILES) | Wnt reporter firefly/Renilla luciferase ratio (concentration: 0.1 uM) | Wnt reporter firefly/Renilla luciferase ratio (concentration: 1 uM) | Wnt reporter firefly/Renilla luciferase ratio (concentration: 10 uM) | Wnt reporter firefly/Renilla luciferase ratio (concentration: 100 uM) | Wnt reporter firefly/Renilla luciferase ratio (concentration: 0.01 uM) | Wnt reporter firefly/Renilla luciferase ratio (concentration: .1 uM) |
| --- | --- | --- | --- | --- | --- | --- |
| COc1c(N2CC3CCCNC3C2)c(F)cc2c(=O)c(C(=O)O)cn(C3CC3)c12 (stereo not drawn) [Moxifloxacin] | 1.02 | 1.07 | 0.95 | 0.752 | 0.907 | – |
| NS(=O)(=O)c1cc2c(cc1Cl)NCNS2(=O)=O [Hydrochlorothiazide] | 1.41 | 1.17 | 1.12 | 1.32 | – | – |
| CC(C)=CCC/C(C)=C/CO [Geraniol] | 1.1 | 1.26 | 1.15 | 1.75 | – | – |
| CCCCC(CC)C(=O)O (stereo unspecified) [2-Ethylhexanoic acid] | 0.925 | 1 | 1.4 | 1.2 | – | – |
| CC(C)c1cccc(C(C)C)c1NC(=O)[N-]S(=O)(=O)c1cc(C(C)(C)O)co1.[Na+] | 1.05 | 1.08 | 1.2 | 1.05 | – | – |
| CC(C)(C)c1ccc(O)c(C(C)(C)C)c1 [2,4-Di-tert-butylphenol] | 0.984 | 1.32 | 1.13 | 1.1 | – | – |
| O=C(OCCCCCCOC(=O)c1ccccc1)c1ccccc1 [Hexane-1,6-diyl dibenzoate] | 0.955 | 0.846 | 1.01 | 1.37 | – | – |
| CC1COc2c(N3CCN(C)CC3)c(F)cc3c(=O)c(C(=O)O)cn1c23 (stereo not drawn) [Levofloxacin] | 1.2 | 1.05 | 1.11 | 1.45 | 1.21 | – |
| CC(=O)OC1CC(C)OC(C)O1 (stereo unspecified) [Dimethoxane] | 1.1 | 0.976 | 0.952 | 0.736 | – | – |
| NC(=O)N1c2ccccc2C=Cc2ccccc21 [Carbamazepine] | 1.35 | 0.977 | 0.997 | 0.929 | – | – |
| CCOCCO [2-Ethoxyethanol] | 1.04 | 1.01 | 1.18 | 1.25 | – | – |
| CCCCCCCCO [1-Octanol] | 0.948 | 0.949 | 1.11 | 1.09 | – | – |
| CCCCOC(=O)CCCCC(=O)OCCCC [Dibutyl hexanedioate] | 0.981 | 0.969 | 1 | 1.08 | – | – |
| c1ccc2cc3ccccc3cc2c1 [Anthracene] | 0.982 | 0.92 | 0.951 | 2.12 | – | – |
| CCCCOC(=O)CCCCCCCCC(=O)OCCCC [Dibutyl decanedioate] | 0.951 | 0.896 | 0.802 | 2.33 | – | – |
| O=C(OC[C@H]1O[C@@H](OC(=O)c2cc(O)c(O)c(OC(=O)c3cc(O)c(O)c(O)c3)c2)[C@H](OC(=O)c2cc(O)c(O)c(OC(=O)c3cc(O)c(O)c(O)c3)c2)[C@@H](OC(=O)c2cc(O)c(O)c(OC(=O)c3cc(O)c(O)c(O)c3)c2)[C@@H]1OC(=O)c1cc(O)c(O)c(OC(=O)c2cc(O)c(O)c(O)c2)c1)c1cc(O)c(O)c(OC(=O)c2cc(O)c(O)c(O)c2)c1 [Tannic acid] | 0.923 | 1.19 | 1.38 | – | – | – |
| N#CSCSc1nc2ccccc2s1 [2-(Thiocyanomethylthio)benzothiazole] | 0.88 | 1.09 | 1.06 | – | 0.895 | – |
| C#C[C@]1(O)CC[C@H]2[C@@H]3CCc4cc(O)ccc4[C@H]3CC[C@@]21C [17alpha-Ethinylestradiol] | 1.06 | 0.888 | 1.12 | 0.42 | – | – |
| Cc1oc2c(NC(=O)c3c(Cl)cccc3Cl)cccc2c1C(C)(C)O | 1.01 | 1.14 | 0.7 | – | – | – |
| OCC1OC(n2cnc3c(NC4CCCC4)ncnc32)C(O)C1O (stereo unspecified) [N6-Cyclopentyl adenosine] | 1.15 | 1.06 | 1.05 | 1.18 | 1.31 | – |
| CCCCCCCCCC(=O)O [Decanoic acid] | 1.43 | 1.04 | 1.39 | 0.794 | – | – |

| Structure (SMILES) | Wnt reporter firefly/Renilla luciferase ratio (concentration: 0.1 uM) | Wnt reporter firefly/Renilla luciferase ratio (concentration: 1 uM) | Wnt reporter firefly/Renilla luciferase ratio (concentration: 10 uM) | Wnt reporter firefly/Renilla luciferase ratio (concentration: 100 uM) | Wnt reporter firefly/Renilla luciferase ratio (concentration: 0.01 uM) | Wnt reporter firefly/Renilla luciferase ratio (concentration: .1 uM) |
| --- | --- | --- | --- | --- | --- | --- |
| CCOCCOCCOCCO [2-[2-(2-Ethoxyethoxy)ethoxy]ethanol] | 0.979 | 0.929 | 1.01 | 1.62 | – | – |
| OC[C@H]1O[C@@H]2O[C@H]3[C@H](O)[C@@H](O)[C@@H](O[C@H]4[C@H](O)[C@@H](O)[C@@H](O[C@H]5[C@H](O)[C@@H](O)[C@@H](O[C@H]6[C@H](O)[C@@H](O)[C@@H](O[C@H]7[C@H](O)[C@@H](O)[C@@H](O[C@H]1[C@H](O)[C@H]2O)O[C@@H]7CO)O[C@@H]6CO)O[C@@H]5CO)O[C@@H]4CO)O[C@@H]3CO [alpha-Cyclodextrin] | 1.02 | 1.09 | 0.976 | 0.971 | – | – |
| CC(=O)O [Acetic acid] | 1.13 | 1.09 | 1.46 | 1.17 | – | – |
| CCCCOC(=O)C(C)Oc1ccc(Oc2ccc(C(F)(F)F)cn2)cc1 (stereo unspecified) [Fluazifop-butyl] | 1.71 | 1.15 | 1.54 | 1.13 | 1.15 | – |
| CCCCC(CC)COC(=O)CCCCC(=O)OCc1ccccc1 (stereo unspecified) [Benzyloctyl adipate] | 0.909 | 1.03 | 1.13 | 1.12 | – | – |
| c1ccc2ccccc2c1 [Naphthalene] | 1.17 | 1.18 | 1.32 | 1.48 | – | – |
| Cc1cccc(C)c1O [2,6-Dimethylphenol] | 1.32 | 0.992 | 1.45 | 1.16 | – | – |
| c1ccc2cc3c(ccc4ccccc43)cc2c1 [Benz(a)anthracene] | 1 | 0.949 | 1.29 | 0.737 | – | – |
| CCOC(=O)C(C)Oc1ccc(Oc2nc3ccc(Cl)cc3o2)cc1 (stereo unspecified) [Fenoxaprop-ethyl] | 1.37 | 0.888 | 0.884 | 0.813 | 1.14 | – |
| OCC(O)CO [Glycerol] | 1.1 | 0.905 | 1.05 | 1.04 | – | – |
| CC(C)COC(=O)CCCCC(=O)OCC(C)C [Diisobutyl adipate] | 1.11 | 1.15 | 1.28 | 1.44 | – | – |
| CC[C@]1(O)C[C@H]2C[N@](CCc3c([nH]c4ccccc34)[C@@](C(=O)OC)(c3cc4c(cc3OC)N(C=O)[C@H]3[C@@](O)(C(=O)OC)[C@H](OC(C)=O)[C@]5(CC)C=CCN6CC[C@]43[C@@H]65)C2)C1 [Vincristine] | – | – | 0.418 | – | 0.387 | – |
| Cc1cc2c(cc1C(F)(F)F)N(C(=O)Nc1ccc(Oc3cccnc3C)nc1)CC2.Cl | 1.03 | 1.4 | 0.768 | 0.554 | – | – |
| Cl.Nc1ccn([C@@H]2O[C@H](CO)[C@@H](O)[C@@H]2O)c(=O)n1 [Cytarabine hydrochloride] | 1.1 | 0.941 | 0.171 | 0.125 | – | – |
| COc1ccc(CC(N)C(=O)NC2C(CO)OC(n3cnc4c(N(C)C)ncnc43)C2O)cc1 (stereo unspecified) [Puromycin] | 0.78 | 0.249 | – | – | 0.865 | – |
| COc1cc2c3c(n(CCCn4ccnc4)c(=O)c2cc1OC)-c1cc2c(cc1C3=O)OCO2.Cl | 0.457 | 0.72 | 0.631 | 0.938 | 1.15 | – |
| CC[C@H](NC(=O)c1cc(F)ccc1[N-]S(=O)(=O)c1cccc2cccnc12)c1ccccc1.[Na+] | 1.22 | 1.08 | 1.18 | 0.234 | – | – |
| CCN(Cc1c(F)cccc1Cl)c1c([N+](=O)[O-])cc(C(F)(F)F)cc1[N+](=O)[O-] [Flumetralin] | 1.65 | 1.11 | 0.843 | 0.851 | 1.23 | – |
| CCCN(CCC)C(=O)SCC | 1.22 | 0.859 | 1.3 | 1.09 | 1.35 | – |
| O=C(O)c1cccnc1 [Nicotinic acid] | 1.02 | 1.17 | 0.874 | 1.27 | – | – |
| NCCO [Ethanolamine] | – | 0.968 | 1.41 | 2.04 | – | 1.09 |

| Structure (SMILES) | Wnt reporter firefly/Renilla luciferase ratio (concentration: 0.1 uM) | Wnt reporter firefly/Renilla luciferase ratio (concentration: 1 uM) | Wnt reporter firefly/Renilla luciferase ratio (concentration: 10 uM) | Wnt reporter firefly/Renilla luciferase ratio (concentration: 100 uM) | Wnt reporter firefly/Renilla luciferase ratio (concentration: 0.01 uM) | Wnt reporter firefly/Renilla luciferase ratio (concentration: .1 uM) |
| --- | --- | --- | --- | --- | --- | --- |
| S=C([S-])NCCNC(=S)[S-].S=C([S-])NCCNC(=S)[S-].[Mn+2].[Zn+2] [Mancozeb] | 0.999 | 0.95 | 0.951 | – | 0.932 | – |
| CC(C)=CCC/C(C)=C\CO [(2Z)-3,7-Dimethylocta-2,6-dien-1-ol] | 1.17 | 0.941 | 1.5 | 1.03 | – | – |
| Cc1cc(F)ccc1-c1cc(N2CC[C@@H](O)[C@H]2CO)ncc1N(C)C(=O)C(C)(C)c1cc(C(F)(F)F)cc(C(F)(F)F)c1 | 1.27 | 1.05 | 1.16 | 0.311 | – | – |
| CC1(C)C(=O)NC(=O)N1CO [1-(Hydroxymethyl)-5,5-dimethylhydantoin] | 1.14 | 0.992 | 1.12 | 1.59 | – | – |
| Sc1nc2ccccc2s1 [2-Mercaptobenzothiazole] | 1.39 | 1.62 | 1.3 | 1.69 | – | – |
| CC[C@@H]1C[C@H](N(Cc2cc(C(F)(F)F)cc(C(F)(F)F)c2)C(C)=O)c2cc(C(F)(F)F)ccc2N1C(=O)OC(C)C | 0.973 | 1.26 | 1.2 | 1.01 | – | – |
| CCCCOC(=O)[C@@H](C)Oc1ccc(Oc2ccc(C(F)(F)F)cn2)cc1 [Fluazifop-P-butyl] | 0.832 | 1.04 | 1.09 | 1.67 | 0.757 | – |
| O=C(c1ccc(O)cc1O)c1ccc(O)cc1O [2,2',4,4'-Tetrahydroxybenzophenone] | 1.29 | 1.33 | 1.49 | 0.463 | – | – |
| CCNc1ccccc1 [N-Ethylaniline] | 0.799 | 1.03 | 0.96 | 1.2 | – | – |
| c1ccc(C(O[C@@H]2CCCN(CCc3ccc4c(c3)OCO4)C2)c2ccccc2)cc1 [Zamifenacin] | 1.15 | 1.05 | 0.996 | 1.13 | – | – |
| CC(C)CC(C=O)NC(=O)C(CC(C)C)NC(=O)C(CC(C)C)NC(=O)OCc1ccccc1 (stereo unspecified) | 0.85 | 2.61 | – | – | 0.993 | – |
| CCC(C)N(C)C(=O)c1cc2ccccc2c(-c2ccccc2Cl)n1 (stereo unspecified) | 0.925 | 1.31 | 1.03 | 0.292 | – | – |
| CCCCCCCC[Si](OCC)(OCC)OCC [Triethoxyoctylsilane] | 1.15 | 0.902 | 1.05 | 1.38 | – | – |
| Nc1nc(=O)c2nc(CNc3ccc(C(=O)N[C@@H](CCC(=O)O)C(=O)O)cc3)cnc2[nH]1 [Folic acid] | 1.38 | 1.01 | 0.97 | 1.26 | – | – |
| CCCCCCC(=O)O [Heptanoic acid] | 1.02 | 1.15 | 1.07 | 0.917 | – | – |
| CCCCCCCCCCCCCCOS(=O)(=O)[O-].[Na+] [Sodium myristyl sulfate] | 1.14 | 1.11 | 1.06 | 0.293 | – | – |
| COC(=O)c1ccccc1C(=O)O [Monomethyl phthalate] | 1.05 | 1.09 | 1.11 | 1.4 | 1.05 | – |
| CC(=O)OCCOCCOCCOC(C)=O [Triethylene glycol diacetate] | 1.25 | 1.16 | 1.07 | 1.26 | – | – |
| CO[C@H]1/C=C/O[C@@]2(C)Oc3c(C)c(O)c4c(O)c(c(/C=N/N5CCN(C)CC5)c(O)c4c3C2=O)NC(=O)/C(C)=C\C=C\[C@H](C)[C@H](O)[C@@H](C)[C@@H](O)[C@@H](C)[C@H](OC(C)=O)[C@@H]1C [Rifampicin] | 1.29 | 1.07 | 1.27 | 0.362 | – | – |
| NC(=O)N/N=C/c1ccc([N+](=O)[O-])o1 [Nitrofurazone] | 1.22 | 1.02 | 0.506 | 0.32 | – | – |
| CCCCCCC(C=O)=Cc1ccccc1 [2-Benzylideneoctanal] | 0.942 | 0.906 | 0.822 | 0.757 | – | – |
